From PubChem BioAssay AID1159580 (chemical genetic matrix, 2015)
In all, about 5,500 compounds went through this assay and about 2,000 (36%) were called active. Inconclusive results (about 18%) are left out. No stated cut-off is given here; in the data, active means normalized growth mostly below about 0.91 (no sharp cut-off); inconclusive means no clear call, values can overlap the other calls; inactive means mostly above about 0.92. The list shows a part of the results.

Assay: chemical genetic growth profiling, strain panel (AID 1159580);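 further: tested at 20 µM; growth read once vehicle control cultures reached saturation at 30 °C; 1 = growth at the plate median or of vehicle wells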
Details: S. cerevisiae deletion strains, growth OD

Measured: normalized growth

COc1ccc2c(c1)OC1(O)COc3cc(OC)c(OC)cc3C1=C2 (stereo unspecified)
inactive: locus YJR075W, strain HOC1, stronger effect = lower value 0.956 | locus YKL009W, strain mrt4, stronger effect = lower value 0.965 | locus YKL068W, stronger effect = lower value 0.99 | locus YKL085W, strain MDH1 (second series), stronger effect = lower value 0.98 | locus YKL085W, strain MDH1, stronger effect = lower value 0.98 | locus YKL160W, strain elf1, stronger effect = lower value 1 | locus YKL190W, strain CNB1, stronger effect = lower value 1.01 | locus YKR001C, strain vps1, stronger effect = lower value 0.949 | locus YKR026C, strain gcn3, stronger effect = lower value 0.974 | locus YKR091W, strain srl3, stronger effect = lower value 0.979 | locus YLL001W, strain dnm1, stronger effect = lower value 0.944 | locus YLL026W, stronger effect = lower value 0.985 | locus YLL041C, strain sdh2, stronger effect = lower value 0.987 | locus YLR027C, strain aat2, stronger effect = lower value 0.985 | locus YLR039C, strain RIC1, stronger effect = lower value 0.974 | locus YLR058C, strain SHM2, stronger effect = lower value 1 | locus YLR102C, strain apc9, stronger effect = lower value 0.99 | locus YLR113W, strain HOG1, stronger effect = lower value 0.939 | locus YLR221C, strain rsa3, stronger effect = lower value 0.96 | locus YLR258W, strain gsy2, stronger effect = lower value 0.986 | locus YLR262C, strain YPT6 (second series), stronger effect = lower value 0.926 | locus YLR262C, strain YPT6, stronger effect = lower value 0.961 | locus YLR268W, strain sec22, stronger effect = lower value 0.96 | locus YLR320W, strain mms22, stronger effect = lower value 0.925 | locus YLR330W, strain CHS5, stronger effect = lower value 0.997 | locus YLR342W, strain FKS1 (second series), stronger effect = lower value 0.91 | locus YLR342W, strain FKS1, stronger effect = lower value 0.976 | locus YLR357W, strain rsc2, stronger effect = lower value 0.983 | locus YLR370C, strain arc18, stronger effect = lower value 0.985 | locus YLR371W, strain rom2, stronger effect = lower value 0.99 | locus YLR384C, strain iki3, stronger effect = lower value 0.985 | locus YLR418C, strain cdc73, stronger effect = lower value 0.955 | locus YML016C, strain PPZ1, stronger effect = lower value 1.01 | locus YML032C, strain rad52, stronger effect = lower value 0.957 | locus YML120C, strain ndi1, stronger effect = lower value 0.989 | locus YML124C, strain tub3, stronger effect = lower value 0.986 | locus YMR058W, strain fet3, stronger effect = lower value 0.978 | locus YMR078C, strain ctf18, stronger effect = lower value 0.98 | locus YMR125W, strain sto1, stronger effect = lower value 0.985 | locus YMR129W, stronger effect = lower value 0.977 | locus YMR205C, strain PFK2, stronger effect = lower value 0.954 | locus YMR223W, strain ubp8, stronger effect = lower value 0.951 | locus YMR231W, strain pep5, stronger effect = lower value 0.983 | locus YMR263W, strain SAP30, stronger effect = lower value 1.01 | locus YMR307W, strain GAS1, stronger effect = lower value 0.984 | locus YNL067W, strain RPL9B, stronger effect = lower value 0.998
